Of roughly 7,900 targets only a part is listed; those with a hit were picked by preference. About 0.6% of all pairs of compound and target were hits.
Each target was assayed with COC(=O)N[C@@H](C)CNc1nccc(-c2cn(C(C)C)nc2-c2cc(Cl)cc(NS(C)(=O)=O)c2F)n1 [encorafenib] (assay: log2 fold change, soluble protein after heating vs DMSO (PISA); higher = thermal stabilisation; K562 cells, 10 uM, 30 min; active = over 0.2 and 3.5 SD of the protein, either way, in both replicates (recomputed)).
In short: (§1)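 K562 cells at 2×10^6 cells/mL were treated for 30 min with 10 μM compound, and aliquots were heated for 3 min over 48°C-58°C before pooling. Extraction used PBS with 0.5% NP-40 at 4°C, and soluble protein was the supernatant after 21,000xg for 90 min, measured by TMTpro 16plex LC-MS/MS with channel sums equalised. Thermal stability values, relative to control samples and from duplicates, are log2 fold changes.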

Sequence of UniProt Q13409 (Q13409 whole entry, looked up): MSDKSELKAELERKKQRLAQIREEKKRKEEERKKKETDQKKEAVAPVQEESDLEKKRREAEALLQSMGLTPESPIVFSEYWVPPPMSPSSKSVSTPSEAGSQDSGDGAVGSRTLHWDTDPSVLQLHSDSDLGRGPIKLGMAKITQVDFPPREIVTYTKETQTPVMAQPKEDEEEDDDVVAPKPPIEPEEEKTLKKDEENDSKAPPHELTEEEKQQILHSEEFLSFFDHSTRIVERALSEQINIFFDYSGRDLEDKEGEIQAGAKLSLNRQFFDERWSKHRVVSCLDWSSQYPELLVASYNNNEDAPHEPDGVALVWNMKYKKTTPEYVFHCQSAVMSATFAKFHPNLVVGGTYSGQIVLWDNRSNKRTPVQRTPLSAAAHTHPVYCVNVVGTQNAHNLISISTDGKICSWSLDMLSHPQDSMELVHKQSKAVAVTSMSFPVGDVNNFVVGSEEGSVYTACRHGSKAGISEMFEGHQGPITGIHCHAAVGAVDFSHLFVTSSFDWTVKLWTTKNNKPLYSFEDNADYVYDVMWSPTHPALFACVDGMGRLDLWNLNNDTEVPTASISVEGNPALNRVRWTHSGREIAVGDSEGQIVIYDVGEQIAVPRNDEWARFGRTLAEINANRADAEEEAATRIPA
Sequence of UniProt Q6UX07 (Q6UX07 whole entry, looked up): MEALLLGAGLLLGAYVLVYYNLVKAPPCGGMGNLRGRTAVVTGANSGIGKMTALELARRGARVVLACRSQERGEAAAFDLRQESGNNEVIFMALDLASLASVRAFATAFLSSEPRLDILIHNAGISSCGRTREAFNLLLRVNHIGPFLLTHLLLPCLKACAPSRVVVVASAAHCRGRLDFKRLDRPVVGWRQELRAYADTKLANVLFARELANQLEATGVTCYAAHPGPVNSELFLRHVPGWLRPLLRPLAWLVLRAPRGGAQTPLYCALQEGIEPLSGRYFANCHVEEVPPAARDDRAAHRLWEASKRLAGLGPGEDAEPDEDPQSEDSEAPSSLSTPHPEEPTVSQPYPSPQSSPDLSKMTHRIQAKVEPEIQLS
Sequence of UniProt Q8NF50 (Q8NF50 whole entry, looked up): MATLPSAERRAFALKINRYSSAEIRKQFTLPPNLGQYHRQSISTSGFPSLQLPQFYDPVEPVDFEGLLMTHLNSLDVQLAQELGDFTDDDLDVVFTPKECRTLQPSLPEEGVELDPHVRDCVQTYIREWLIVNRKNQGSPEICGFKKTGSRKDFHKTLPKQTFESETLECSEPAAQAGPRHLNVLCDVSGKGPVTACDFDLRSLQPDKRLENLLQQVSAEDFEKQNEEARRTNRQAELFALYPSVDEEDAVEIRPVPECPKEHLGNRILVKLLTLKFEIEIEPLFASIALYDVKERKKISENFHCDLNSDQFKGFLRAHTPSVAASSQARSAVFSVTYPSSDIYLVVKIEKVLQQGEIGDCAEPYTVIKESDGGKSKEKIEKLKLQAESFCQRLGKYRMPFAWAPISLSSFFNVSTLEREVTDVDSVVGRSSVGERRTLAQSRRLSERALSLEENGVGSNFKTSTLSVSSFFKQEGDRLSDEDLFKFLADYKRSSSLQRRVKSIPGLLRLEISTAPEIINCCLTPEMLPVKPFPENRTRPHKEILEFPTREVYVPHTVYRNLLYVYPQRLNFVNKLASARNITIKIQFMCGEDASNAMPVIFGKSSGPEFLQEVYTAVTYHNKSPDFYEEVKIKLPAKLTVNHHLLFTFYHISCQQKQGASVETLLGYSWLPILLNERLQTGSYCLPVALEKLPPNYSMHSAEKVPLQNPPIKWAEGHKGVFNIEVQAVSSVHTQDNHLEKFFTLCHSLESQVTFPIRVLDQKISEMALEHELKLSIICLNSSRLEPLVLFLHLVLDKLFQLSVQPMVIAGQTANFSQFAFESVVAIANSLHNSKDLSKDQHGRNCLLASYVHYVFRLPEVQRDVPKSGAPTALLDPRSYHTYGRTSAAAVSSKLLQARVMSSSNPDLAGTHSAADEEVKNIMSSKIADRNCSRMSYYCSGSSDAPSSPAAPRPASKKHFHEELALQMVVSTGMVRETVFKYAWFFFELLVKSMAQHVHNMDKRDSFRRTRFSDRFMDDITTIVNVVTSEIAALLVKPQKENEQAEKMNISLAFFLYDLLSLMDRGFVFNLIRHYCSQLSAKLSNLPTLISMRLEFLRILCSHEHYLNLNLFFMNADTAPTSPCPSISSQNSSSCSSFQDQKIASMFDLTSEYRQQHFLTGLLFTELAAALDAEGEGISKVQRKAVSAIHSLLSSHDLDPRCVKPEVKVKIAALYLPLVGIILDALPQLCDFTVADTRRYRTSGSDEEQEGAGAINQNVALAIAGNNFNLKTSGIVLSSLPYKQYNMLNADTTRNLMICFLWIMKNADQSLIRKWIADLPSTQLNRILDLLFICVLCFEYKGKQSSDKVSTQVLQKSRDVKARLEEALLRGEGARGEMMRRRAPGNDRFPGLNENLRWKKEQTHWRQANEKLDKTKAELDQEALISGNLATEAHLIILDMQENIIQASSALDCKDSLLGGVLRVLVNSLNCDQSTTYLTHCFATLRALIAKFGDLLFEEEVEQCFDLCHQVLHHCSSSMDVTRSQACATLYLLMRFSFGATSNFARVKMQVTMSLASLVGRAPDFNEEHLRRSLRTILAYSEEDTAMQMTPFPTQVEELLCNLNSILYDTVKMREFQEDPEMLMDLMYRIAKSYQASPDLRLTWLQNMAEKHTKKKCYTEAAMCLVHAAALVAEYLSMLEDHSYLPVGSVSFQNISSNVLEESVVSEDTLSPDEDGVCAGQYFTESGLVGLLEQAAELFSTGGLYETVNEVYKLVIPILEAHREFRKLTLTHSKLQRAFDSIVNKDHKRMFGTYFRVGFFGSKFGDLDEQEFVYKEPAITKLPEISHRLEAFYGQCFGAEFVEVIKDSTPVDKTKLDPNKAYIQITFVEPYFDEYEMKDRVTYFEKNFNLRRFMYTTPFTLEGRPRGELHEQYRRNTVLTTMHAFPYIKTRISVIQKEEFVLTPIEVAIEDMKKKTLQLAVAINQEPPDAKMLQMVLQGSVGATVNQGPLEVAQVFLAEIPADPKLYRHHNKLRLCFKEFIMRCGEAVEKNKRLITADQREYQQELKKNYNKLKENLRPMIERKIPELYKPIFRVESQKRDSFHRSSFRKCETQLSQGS
Sequence of UniProt Q01780 (Q01780 whole entry, looked up): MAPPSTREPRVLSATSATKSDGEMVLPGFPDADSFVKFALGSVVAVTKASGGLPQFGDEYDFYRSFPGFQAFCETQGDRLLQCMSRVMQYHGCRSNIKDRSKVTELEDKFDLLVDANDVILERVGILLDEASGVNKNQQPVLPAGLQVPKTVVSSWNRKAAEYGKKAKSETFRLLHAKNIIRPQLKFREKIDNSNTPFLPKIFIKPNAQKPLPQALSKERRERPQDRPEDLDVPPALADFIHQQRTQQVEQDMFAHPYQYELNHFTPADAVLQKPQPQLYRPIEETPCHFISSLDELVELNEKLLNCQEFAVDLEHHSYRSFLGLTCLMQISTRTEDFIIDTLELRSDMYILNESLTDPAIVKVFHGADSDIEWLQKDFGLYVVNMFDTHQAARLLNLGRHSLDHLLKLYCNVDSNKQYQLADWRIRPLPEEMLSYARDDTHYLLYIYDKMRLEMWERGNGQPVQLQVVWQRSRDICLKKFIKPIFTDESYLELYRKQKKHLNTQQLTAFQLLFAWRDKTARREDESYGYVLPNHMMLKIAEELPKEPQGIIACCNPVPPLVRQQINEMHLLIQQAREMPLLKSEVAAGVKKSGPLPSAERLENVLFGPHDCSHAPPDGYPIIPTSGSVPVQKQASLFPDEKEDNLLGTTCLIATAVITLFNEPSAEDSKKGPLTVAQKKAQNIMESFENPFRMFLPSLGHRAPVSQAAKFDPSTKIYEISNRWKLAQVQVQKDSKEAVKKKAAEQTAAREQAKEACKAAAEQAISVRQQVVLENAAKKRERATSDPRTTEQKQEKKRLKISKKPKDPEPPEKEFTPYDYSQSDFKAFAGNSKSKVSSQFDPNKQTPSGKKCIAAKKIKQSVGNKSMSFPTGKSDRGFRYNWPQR
Sequence of UniProt P41091 (P41091 whole entry, looked up): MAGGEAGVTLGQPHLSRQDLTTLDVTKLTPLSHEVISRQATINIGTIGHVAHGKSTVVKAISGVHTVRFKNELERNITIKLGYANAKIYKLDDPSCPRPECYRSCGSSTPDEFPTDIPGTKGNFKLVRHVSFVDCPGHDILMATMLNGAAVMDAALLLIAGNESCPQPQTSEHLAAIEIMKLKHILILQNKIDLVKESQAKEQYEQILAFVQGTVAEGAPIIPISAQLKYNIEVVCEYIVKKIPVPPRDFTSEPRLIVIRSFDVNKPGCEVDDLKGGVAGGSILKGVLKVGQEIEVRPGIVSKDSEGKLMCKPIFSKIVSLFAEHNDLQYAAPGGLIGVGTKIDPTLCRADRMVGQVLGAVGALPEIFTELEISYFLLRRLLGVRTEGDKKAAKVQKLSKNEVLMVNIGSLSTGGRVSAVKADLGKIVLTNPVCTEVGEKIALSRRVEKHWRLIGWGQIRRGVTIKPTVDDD
Sequence of UniProt O60888 (O60888 whole entry, looked up): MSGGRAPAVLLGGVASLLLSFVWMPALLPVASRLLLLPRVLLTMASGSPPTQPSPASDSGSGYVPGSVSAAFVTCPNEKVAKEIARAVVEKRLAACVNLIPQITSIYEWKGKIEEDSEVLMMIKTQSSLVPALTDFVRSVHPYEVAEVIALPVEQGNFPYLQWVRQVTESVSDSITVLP
Sequence of UniProt O15121 (O15121 whole entry, looked up): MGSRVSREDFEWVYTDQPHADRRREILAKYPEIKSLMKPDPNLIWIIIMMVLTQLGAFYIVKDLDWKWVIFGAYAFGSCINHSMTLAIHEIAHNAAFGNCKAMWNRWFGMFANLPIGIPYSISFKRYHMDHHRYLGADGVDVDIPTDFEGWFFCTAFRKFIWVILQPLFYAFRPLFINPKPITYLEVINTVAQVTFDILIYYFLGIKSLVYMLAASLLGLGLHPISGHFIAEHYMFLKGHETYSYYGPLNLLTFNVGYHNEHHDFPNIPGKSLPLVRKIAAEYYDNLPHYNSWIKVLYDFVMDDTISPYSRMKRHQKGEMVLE

| Target | log2 fold change |
| --- | --- |
| CTNNB1 (UniProt P35222) | 0.079 (inactive) |
| DENND10 (UniProt Q8TCE6) | 0.008 (inactive) |
| EXOSC10 (UniProt Q01780) | -0.327 (inactive) |
| EXOC4 (UniProt Q96A65) | 0.14 (inactive) |
| DEGS1 (UniProt O15121) | 0.002 (inactive) |
| DDX27 (UniProt Q96GQ7) | 0.124 (inactive) |
| EDC4 (UniProt Q6P2E9) | 0.113 (inactive) |
| CTSV (UniProt O60911) | 0 (inactive) |
| CYB561A3 isoform 2 (UniProt Q8NBI2) | -0.014 (inactive) |
| ERLIN2 (UniProt O94905) | 0.092 (inactive) |
| DPYSL2 (UniProt Q16555) | -0.054 (inactive) |
| ELAC1 (UniProt Q9H777) | 0.063 (inactive) |
| FAM50A (UniProt Q14320) | 0.055 (inactive) |
| FAM118A (UniProt Q9NWS6) | -0.172 (inactive) |
| DIP2A (UniProt Q14689) | 0 (inactive) |
| DNAJC24 (UniProt Q6P3W2) | 0.038 (inactive) |
| DHRS13 (UniProt Q6UX07) | 0.021 (inactive) |
| FAM193B (UniProt Q96PV7) | 0.162 (inactive) |

| Target | log2 fold change |
| --- | --- |
| ECPAS (UniProt Q5VYK3) | 0.122 (inactive) |
| DMAC1 (UniProt Q96GE9) | -0.105 (inactive) |
| ELF1 (UniProt P32519) | 0.018 (inactive) |
| DNAH10 (UniProt Q8IVF4) | -0.06 (inactive) |
| DOCK8 (UniProt Q8NF50) | -0.079 (inactive) |
| ERCC6 (UniProt Q03468) | -0.088 (inactive) |
| ETNK1 (UniProt Q9HBU6) | -0.007 (inactive) |
| DYNC1I2 isoform 5 (UniProt Q13409) | -0.014 (inactive) |
| CUX1 isoform 3 (UniProt P39880) | -0.018 (inactive) |
| CWF19L2 (UniProt Q2TBE0) | -0.002 (inactive) |
| EIF2S3 (UniProt P41091) | 0.04 (inactive) |
| CUTA isoform 2 (UniProt O60888) | -0.002 (inactive) |
| DNAH5 (UniProt Q8TE73) | -0.006 (inactive) |
| EPHX2 (UniProt P34913) | 0.003 (inactive) |
| ELOVL5 isoform 2 (UniProt Q9NYP7) | 0.132 (inactive) |
| DAXX (UniProt Q9UER7) | -0.097 (inactive) |
| CTSS (UniProt P25774) | -0.074 (inactive) |

Each target was assayed with COC(=O)[C@H](CCSC)NC(=O)C1=C(C=C(C=C1)NC[C@H](CS)N)C2=CC=CC=C2 in the same assay as above.
In short: as §1

| Target | log2 fold change |
| --- | --- |
| CTNNB1 (UniProt P35222) | -0.015 (inactive) |
| DENND10 (UniProt Q8TCE6) | -0.048 (inactive) |
| EXOSC10 (UniProt Q01780) | 0.123 (inactive) |
| EXOC4 (UniProt Q96A65) | 0.01 (inactive) |
| DEGS1 (UniProt O15121) | 0.106 (inactive) |
| DDX27 (UniProt Q96GQ7) | 0.057 (inactive) |
| EDC4 (UniProt Q6P2E9) | 0.005 (inactive) |
| CTSV (UniProt O60911) | 0.02 (inactive) |
| DCP2 (UniProt Q8IU60) | 0.081 (inactive) |
| ERLIN2 (UniProt O94905) | 0.004 (inactive) |
| DPYSL2 (UniProt Q16555) | -0.009 (inactive) |
| ELAC1 (UniProt Q9H777) | 0.022 (inactive) |
| FAM50A (UniProt Q14320) | -0.023 (inactive) |
| FAM118A (UniProt Q9NWS6) | -0.079 (inactive) |
| DIP2A (UniProt Q14689) | 0.077 (inactive) |
| DNAJC24 (UniProt Q6P3W2) | 0.099 (inactive) |
| EZH2 isoform 2 (UniProt Q15910) | -0.302 (inactive) |
| DHRS13 (UniProt Q6UX07) | -0.114 (inactive) |

| Target | log2 fold change |
| --- | --- |
| FAM193B (UniProt Q96PV7) | 0.044 (inactive) |
| ECPAS (UniProt Q5VYK3) | -0.045 (inactive) |
| DMAC1 (UniProt Q96GE9) | -0.019 (inactive) |
| DNAH10 (UniProt Q8IVF4) | -0.013 (inactive) |
| DOCK8 (UniProt Q8NF50) | -0.154 (inactive) |
| ERCC6 (UniProt Q03468) | 0.055 (inactive) |
| ETNK1 (UniProt Q9HBU6) | -0.027 (inactive) |
| DYNC1I2 isoform 5 (UniProt Q13409) | 0.028 (inactive) |
| CUX1 isoform 3 (UniProt P39880) | 0.01 (inactive) |
| EIF2S3 (UniProt P41091) | -0.002 (inactive) |
| CUTA isoform 2 (UniProt O60888) | 0.122 (inactive) |
| EIF2AK1 (UniProt Q9BQI3) | 0.04 (inactive) |
| DNAH5 (UniProt Q8TE73) | -0.072 (inactive) |
| EPHX2 (UniProt P34913) | -0.011 (inactive) |
| EDEM2 (UniProt Q9BV94) | 0.105 (inactive) |
| ELOVL5 isoform 2 (UniProt Q9NYP7) | -0.048 (inactive) |
| DAXX (UniProt Q9UER7) | 0.109 (inactive) |
| CTSS (UniProt P25774) | -0.012 (inactive) |

Reference: the supplement of paper PMC10849652
